Reference: PubChem BioAssay (NCATS)
Records with an inconclusive call do not appear. Active and inactive are the calls of the source. The call rests on the fitted dose curve; in most records, active means well fitted curve in the direction sought with a large enough effect; inconclusive means small, poorly fitted or top-dose-only effect, or another doubt; inactive means no such curve, though single readings can be large; an effect the other way counts as inactive or inconclusive.

What was measured:
[1] = Quantitative High-Throughput drug screen in 47 multiple myeloma cell lines against the NCATS MIPE library collection: Karpas417_ECACC cell viability assay (AID 1918961); settings: Karpas417 myeloma viability, CellTiter-Glo ATP luminescence, 48 h; viability (% of DMSO): at 45.8 µM (top of the series)
How it was run: (§1)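 Luminescent ATP measurement with CellTiter-Glo gives viability, scaled between DMSO-only wells (100%) and media-only wells (0%). Cells, 500 per well, faced library compounds for 48 hours at 37C.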

[2] = Quantitative High-Throughput drug screen in 47 multiple myeloma cell lines against the NCATS MIPE library collection: H1112_PLB cell viability assay (AID 1918967; further: nearly all actives have a fitted effect of over 30% in size; further: potency means the concentration at half of the fitted maximal effect)
How it was run: (§2)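 Steps: seed 500 cells per well; pin-transfer MIPE 4.0 library; incubate 48 h at 37C, 5% CO2, humidified; add CellTiter-Glo, 5 min room temperature; read luminescence.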

[3] = Quantitative High-Throughput drug screen in 47 multiple myeloma cell lines against the NCATS MIPE library collection: Karpas25_ECACC cell viability assay (AID 1918968; further: nearly all actives have a fitted effect of over 35% in size; further: potency means the concentration at half of the fitted maximal effect)
How it was run: as §2

[4] = Quantitative High-Throughput drug screen in 47 multiple myeloma cell lines against the NCATS MIPE library collection: KMS27_JCRB cell viability assay (AID 1918970); settings: KMS27 myeloma cells, CellTiter-Glo ATP viability, 48 h; viability (% of DMSO): at 45.8 µM (top of the series); further: nearly all actives have a fitted effect of over 30% in size; further: potency means the concentration at half of the fitted maximal effect
How it was run: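 Each line is seeded at 500 cells per well and treated with library compounds for 48 hours under 37 °C, 5% CO2. CellTiter-Glo is then added for 5 min at room temperature before median relative luminescence is recorded.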

[5] = Quantitative High-Throughput drug screen in 47 multiple myeloma cell lines against the NCATS MIPE library collection: JIM3_ECACC cell viability assay (AID 1918963; further: nearly all actives have a fitted effect of over 35% in size; further: potency means the concentration at half of the fitted maximal effect)
How it was run: (§3)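 qHTS of the MIPE 4.0 collection: 500 myeloma cells/well, 48 h drug exposure at 37C in 5% CO2, then CellTiter-Glo for 5 min at room temperature before luminescence reading.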

[6] = Quantitative High-Throughput drug screen in 47 multiple myeloma cell lines against the NCATS MIPE library collection: JJN3_DSMZ cell viability assay (AID 1918966; further: nearly all actives have a fitted effect of over 50% in size; further: potency means the concentration at half of the fitted maximal effect)
How it was run: as §2

[7] = Quantitative High-Throughput drug screen in 47 multiple myeloma cell lines against the NCATS MIPE library collection: JIM1_ECACC cell viability assay (AID 1918964; further: potency means the concentration at half of the fitted maximal effect)
How it was run: as §2

[8] = Quantitative High-Throughput drug screen in 47 multiple myeloma cell lines against the NCATS MIPE library collection: KHM11_PLB cell viability assay (AID 1918962); further: nearly all actives have a fitted effect of over 35% in size; further: potency means the concentration at half of the fitted maximal effect
How it was run: as §3

[9] = Quantitative High-Throughput drug screen in 47 multiple myeloma cell lines against the NCATS MIPE library collection: INA6_PLB cell viability assay (AID 1918965; further: nearly all actives have a fitted effect of over 55% in size; further: potency means the concentration at half of the fitted maximal effect)
How it was run: as §1

CCN(C(=O)c1c(O)c2c(Cl)cccc2n(C)c1=O)c1ccccc1
active: viability (% of DMSO) [1] 104% | Potency [4] 16600 nM
inactive: Potency [2] | Potency [3]

Nc1nc(=O)n([C@H]2CSC(CO)O2)cc1F (stereo partly drawn)
inactive: Potency [5] | Potency [6] | Potency [3] | Potency [4]

CC(=CC(=O)Nc1ccccc1C(=O)O)c1ccc2ccccc2c1
active: Potency [7] 590 nM | Potency [3] 20900 nM

CC(C)NC[C@@H](C(=O)N1CCN(c2ncnc3c2[C@H](C)C[C@H]3O)CC1)c1ccc(Cl)cc1
active: Potency [8] 14800 nM | Potency [9] 4180 nM | Potency [6] 6620 nM | Potency [2] 3720 nM | Potency [3] 469 nM | Potency [4] 1870 nM

C[C@](Cc1c[nH]c2ccccc12)(NC(=O)OC1C2CC3CC(C2)CC1C3)C(=O)NC[C@H](NC(=O)CCC(=O)O)c1ccccc1 (stereo partly drawn)
inactive: Potency [5] | Potency [7] | Potency [6]

COc1cc(N2CCC(C(N)=O)CC2)ccc1Nc1nc(N)c(Cl)c(Nc2ccccc2S(=O)(=O)C(C)C)n1
active: Potency [5] 166 nM | Potency [7] 46.9 nM | Potency [9] 7430 nM | Potency [6] 105 nM | Potency [2] 148 nM | Potency [3] 235 nM | Potency [4] 264 nM

Cn1cnc2c(F)c(Nc3ccc(Br)cc3F)c(C(=O)NOCCO)cc21
active: Potency [5] 372 nM | Potency [9] 18.7 nM | Potency [4] 7.4 nM

COc1cc([C@@H]2c3cc4c(cc3[C@@H](O[C@@H]3O[C@@H]5CO[C@@H](c6cccs6)O[C@@H]5[C@H](O)[C@@H]3O)[C@H]3COC(=O)[C@H]23)OCO4)cc(OC)c1O
active: Potency [5] 833 nM | Potency [7] 209 nM | Potency [9] 46.9 nM | Potency [6] 13200 nM | Potency [2] 590 nM | Potency [3] 1870 nM | Potency [4] 132 nM

C=C1C(=O)O[C@H]2[C@@H]1CCC(C)=CCC[C@@]1(C)O[C@@H]21
active: Potency [8] 10500 nM | Potency [9] 935 nM | Potency [6] 7430 nM | Potency [2] 4180 nM | Potency [3] 1050 nM | Potency [4] 9350 nM

Cn1cc(-c2ccc3ncc(Cc4ccc5ncccc5c4)n3n2)cn1
inactive: Potency [2] | Potency [3]
active: Potency [5] 16600 nM | Potency [9] 13200 nM

Cc1nc(NC(=O)N2CCC[C@@H]2C(N)=O)sc1-c1ccnc(C(C)(C)C(F)(F)F)c1
inactive: Potency [4]
active: Potency [9] 14800 nM | Potency [6] 6620 nM | Potency [3] 5260 nM

c1ccc2c(Oc3nc(Nc4ccc(N5CCOCC5)cc4)c4ncn(C5CCCCC5)c4n3)cccc2c1
inactive: Potency [2]
active: Potency [5] 18700 nM

FC(F)c1nc2ccccc2n1-c1nc(N2CCOCC2)nc(N2CCOCC2)n1
active: Potency [8] 469 nM | Potency [9] 296 nM | Potency [6] 743 nM | Potency [3] 93.5 nM | Potency [4] 105 nM

CN[C@H](CC(C)C)C(=O)N[C@H]1C(=O)N[C@@H](CC(N)=O)C(=O)N[C@@H]2C(=O)N[C@H]3C(=O)N[C@H](C(=O)N[C@H](C(=O)O)c4cc(O)cc(O)c4-c4cc3ccc4O)[C@H](O)c3ccc(c(Cl)c3)Oc3cc2cc(c3O[C@@H]2O[C@H](CO)[C@@H](O)[C@H](O)[C@@H]2O[C@H]2C[C@](C)(N)[C@H](O)[C@H](C)O2)Oc2ccc(cc2Cl)[C@H]1O
inactive: Potency [6] | Potency [2]

CCCCCN=C(N)NN=Cc1c[nH]c2ccc(OC)cc12
active: Potency [5] 5260 nM | Potency [7] 1480 nM | Potency [9] 526 nM

COc1ccc(S(=O)(=O)Nc2cccnc2Nc2ccc(O)cc2)cc1
active: Potency [5] 52.6 nM | Potency [9] 83.3 nM | Potency [6] 1320 nM | Potency [2] 105 nM | Potency [3] 235 nM

CS[C@H]1SC[C@@H]2C(=O)N(C)[C@H](C(C)C)C(=O)OC[C@H](NC(=O)c3cnc4ccccc4n3)C(=O)N[C@H](C)C(=O)N(C)[C@@H]1C(=O)N(C)[C@H](C(C)C)C(=O)OC[C@H](NC(=O)c1cnc3ccccc3n1)C(=O)N[C@H](C)C(=O)N2C
active: Potency [8] 9.3 nM | Potency [9] 1 nM | Potency [6] 5.3 nM | Potency [2] 11.8 nM | Potency [3] 1 nM | Potency [4] 1 nM

Cc1ccccc1C(=O)Nc1ccc(C(=O)N2CCCC(O)c3cc(Cl)ccc32)c(C)c1 (stereo not drawn)
inactive: Potency [5] | Potency [2]
active: Potency [6] 13200 nM | Potency [3] 14800 nM

CC1(C)O[C@@H]2C[C@H]3[C@@H]4CCC5=CC(=O)C=C[C@]5(C)[C@@H]4[C@@H](O)C[C@]3(C)[C@]2(C(=O)CO)O1
inactive: Potency [5] | Potency [2]
active: Potency [3] 148 nM

CC(C)OC(=O)[C@H](C)N[P@](=O)(OC[C@H]1O[C@@H](n2ccc(=O)[nH]c2=O)[C@](C)(F)[C@H]1O)Oc1ccccc1
inactive: Potency [8] | Potency [9] | Potency [3] | Potency [4]

O=C(NC1CC1)c1cccc(-c2ccc3c(NC(=O)C4CC4)n[nH]c3c2)c1
active: Potency [5] 11800 nM | Potency [9] 5260 nM | Potency [2] 6620 nM

C=C1C(=CC=C2CCC[C@]3(C)[C@@H]([C@H](C)CCCC(C)(C)O)CC[C@@H]23)C[C@@H](O)C[C@@H]1O
active: Potency [8] 10500 nM | Potency [7] 5260 nM | Potency [9] 5900 nM | Potency [2] 7430 nM | Potency [3] 5900 nM | Potency [4] 1660 nM

OCCN1C[C@H](O)[C@@H](O)[C@H](O)[C@@H]1CO
inactive: Potency [5] | Potency [2] | Potency [3] | Potency [4]

O=C(C=CC#Cc1cccc(NS(=O)(=O)c2ccccc2)c1)NO
active: Potency [8] 2350 nM | Potency [7] 1320 nM | Potency [9] 743 nM | Potency [6] 2350 nM | Potency [2] 2960 nM | Potency [3] 833 nM

CC[C@]12C=CCN3CC[C@@]4(c5cc([C@@]6(C(=O)OC)C[C@H]7C[C@@H](C(C)(F)F)CN(Cc8c6[nH]c6ccccc86)C7)c(OC)cc5N(C)[C@H]4[C@@](O)(C(=O)OC)[C@H]1OC(C)=O)[C@@H]32
active: Potency [9] 1 nM | Potency [6] 1480 nM | Potency [3] 23.5 nM

Cc1cc(C(=O)NOCCO)c(Nc2ccc(I)cc2F)n(C)c1=O
inactive: Potency [7]
active: Potency [6] 4690 nM | Potency [4] 2.6 nM

Cc1cnc(Nc2ccc(CN3CCOCC3)cc2)nc1Nc1cccc(S(=O)(=O)NC(C)(C)C)c1
active: Potency [5] 2640 nM | Potency [9] 372 nM | Potency [6] 6620 nM | Potency [2] 3320 nM | Potency [3] 1320 nM

CC(Cc1ccc(O)c(O)c1)(NN)C(=O)O (stereo not drawn)
inactive: Potency [8] | Potency [7] | Potency [9] | Potency [2] | Potency [4]

CCOc1cc2ncc(C#N)c(Nc3ccc(OCc4ccccn4)c(Cl)c3)c2cc1NC(=O)C=CCN(C)C
active: Potency [8] 935 nM | Potency [7] 418 nM | Potency [9] 264 nM | Potency [6] 5900 nM | Potency [3] 662 nM | Potency [4] 264 nM

CC(=O)OCC(=O)[C@@]12N=C(C)O[C@H]1C[C@H]1[C@@H]3CCC4=CC(=O)C=C[C@]4(C)[C@@H]3[C@@H](O)C[C@@]12C
active: Potency [9] 11800 nM | Potency [3] 5260 nM

C=C(C)[C@@H]1CC[C@]2(C)CC[C@]3(C)[C@H](CC[C@@H]4[C@@]5(C)CC[C@H](O)C(C)(C)[C@H]5CC[C@]43C)[C@@H]12
inactive: Potency [5] | Potency [7] | Potency [9] | Potency [6] | Potency [2] | Potency [3] | Potency [4]

CCCCC(=O)O[C@]1(C(=O)CO)[C@@H](C)C[C@H]2[C@@H]3CCC4=CC(=O)C=C[C@]4(C)[C@@]3(F)[C@@H](O)C[C@@]21C
inactive: Potency [8] | Potency [5]
active: Potency [3] 14.8 nM | Potency [4] 11800 nM

Cc1cc(-c2nnc3n2CCCCC3)c(C)n1-c1ccccc1
inactive: Potency [5] | Potency [9] | Potency [2] | Potency [3]

CC(C)[C@H](CO)Nc1nc(Nc2cccc(Cl)c2)c2ncn(C(C)C)c2n1
active: Potency [5] 18700 nM | Potency [9] 18700 nM | Potency [2] 26400 nM | Potency [3] 26400 nM

CC(=O)O[C@]1(C(C)=O)CC[C@H]2[C@@H]3C=C(C)C4=CC(=O)CC[C@]4(C)[C@@H]3CC[C@@]21C
inactive: Potency [8]
active: Potency [7] 10500 nM | Potency [3] 8330 nM | Potency [4] 9350 nM

Oc1cc2c(cc1O)C1c3ccc(O)c(O)c3OCC1(O)C2 (stereo not drawn)
inactive: Potency [8] | Potency [2] | Potency [4]

COc1ccc2cc([S+]([O-])Cc3ncc(C)c(OC)c3C)nc2c1
inactive: Potency [5] | Potency [7] | Potency [6] | Potency [2]
active: Potency [3] 16600 nM

C=C1C[C@@]2(O)O[C@@]3(C[C@H]2C(C)C)[C@H](C)CC[C@H]13
inactive: Potency [5] | Potency [9] | Potency [2] | Potency [4]

Cc1cn([C@@H]2O[C@H](CO)[C@@H](O)[C@H]2F)c(=O)[nH]c1=O
inactive: Potency [5] | Potency [9] | Potency [2] | Potency [3]

CCC(C(=O)O)C1CCC(C)C(C(C)C(O)C(C)C(=O)C(CC)C2OC3(C=CC(O)[C@@]4(CC[C@](C)(C5CC[C@@](O)(CC)C(C)O5)O4)O3)C(C)CC2C)O1 (stereo partly drawn)
active: Potency [8] 14800 nM | Potency [7] 332 nM | Potency [9] 1660 nM | Potency [6] 1050 nM | Potency [2] 8330 nM | Potency [3] 7430 nM | Potency [4] 743 nM

CCc1nc(-c2cccc(C)c2)c(-c2ccnc(NC(=O)c3ccccc3)c2)s1
active: Potency [8] 935 nM | Potency [7] 9350 nM | Potency [9] 16600 nM | Potency [2] 14800 nM
inactive: Potency [4]
